In PubChem BioAssay (NCI) one finds growth data, which are given here for 13 compounds.

Some test systems named below: DU-145 prostate; K-562 leukemia; MALME-3M melanoma; MDA-MB-231 breast; RXF 393 renal; SF-268 CNS; SF-295 CNS; SF-539 CNS; UACC-257 melanoma; M14 melanoma.
What all share (assay): NCI-60 one-dose screen, 48 h (100 = growth as untreated, 0 = no growth, -100 = all killed)
What all share (conditions): 10 µM unless noted

Compounds without any hit were thinned out: in the full panel of roughly 83,000, 20% have a hit.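 48-hour exposure, single concentration, 96-well plates; percent growth endpoint where 0 means no net growth. Active: below 10.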 A number with no mark means an inactive call. Activity calls are given as the source filed them.

As to `COC(=O)[C@@]1(C)CC[C@]2(C)CC[C@]3(C)C4=CC=C5C(=CC(=O)C(O)=C5C)[C@]4(C)CC[C@@]3(C)[C@@H]2C1`, the growth in the experiment on DU-145 prostate is -96.7% (active); in the experiment on K-562 leukemia, -54.4% (active); in the experiment with MALME-3M melanoma, -87.3% (active); in the experiment on MDA-MB-231 breast, -93.4% (active); with RXF 393 renal, -84% (active); in the experiment with SF-268 CNS it was -83.2% (active). Besides, the growth in the experiment with SF-295 CNS was -91.8% (active); with SF-539 CNS, -99.6% (active); in the experiment on UACC-257 melanoma, -88.3% (active); in the experiment on M14 melanoma it was -94% (active).
As to `CC(=O)O[C@H]1C(=O)[C@@]2(C)[C@H]([C@H](OC(=O)c3ccccc3)[C@]3(O)C[C@H](OC(=O)[C@H](OC(=O)OC[C@@H]4COC(C)(C)O4)[C@@H](NC(=O)c4ccccc4)c4ccccc4)C(C)=C1C3(C)C)[C@]1(OC(C)=O)CO[C@@H]1C[C@@H]2O`, the growth in the experiment with DU-145 prostate is 6.23% (active); in the experiment with K-562 leukemia it was 13.8%; in the experiment on MALME-3M melanoma, 28.9%; with MDA-MB-231 breast, 2.49% (active); in the experiment with RXF 393 renal, -9.73% (active); in the experiment with SF-268 CNS, 32%. The growth in the experiment with SF-295 CNS is -7.77% (active); in the experiment with SF-539 CNS it was -9.82% (active); with UACC-257 melanoma it was 50.1%; with M14 melanoma, -20% (active).
As for `CN(C)CC(C(=O)Cc1ccccc1)c1ccccc1` (stereo unspecified), the growth with DU-145 prostate is -10.7% (active); in the experiment with K-562 leukemia, 47.2%; in the experiment with MALME-3M melanoma it was 37.5%; with MDA-MB-231 breast, 106%; with RXF 393 renal it was 6.5% (active); in the experiment with SF-268 CNS it was 30.6%. In addition, the growth is 113% in the experiment on SF-295 CNS, 5.03% (active) in the experiment on SF-539 CNS, 5.79% (active) in the experiment with UACC-257 melanoma and 36% with M14 melanoma.
Consider `COC(=O)[C@@H](C)C[C@H](Cc1ccccc1)NC(=O)c1csc([C@@H](C[C@H](C(C)C)N(C)C(=O)[C@H](C)NC(=O)[C@H]2CCCCN2C)OC(C)=O)n1`, for which the growth was 4.34% (active) in the experiment on DU-145 prostate; 10% (active) in the experiment on K-562 leukemia; 44.2% in the experiment with MALME-3M melanoma; 19.5% in the experiment on MDA-MB-231 breast; 8.78% (active) in the experiment with RXF 393 renal; 46.9% in the experiment on SF-268 CNS. Besides, the growth in the experiment on SF-295 CNS is 17%; with SF-539 CNS, -2.07% (active); in the experiment with UACC-257 melanoma, 45.8%; in the experiment with M14 melanoma it was 5.98% (active).
Take `C[C@@H]1CCC2[C@@H](C)[C@H](OC(=O)CCC(=O)NCCNC(=O)Cc3cc(=O)oc4cc(N(C)C)ccc34)O[C@@H]3O[C@]4(C)CC[C@@H]1C23OO4` (stereo partly specified): the growth in the experiment with DU-145 prostate was 94%; with K-562 leukemia, 13.6%; in the experiment with MALME-3M melanoma it was 49.6%; in the experiment with MDA-MB-231 breast, 77%; in the experiment with RXF 393 renal it was 61.7%; with SF-268 CNS it was 56.7%. Also, the growth was 41.8% with SF-295 CNS, 55.4% in the experiment on SF-539 CNS, 59.1% with UACC-257 melanoma and 38.4% with M14 melanoma.
As to `CCCCCCC(=O)NC1=C(N2CC2)C(=O)C(NC(=O)CCCCCC)=C(N2CC2)C1=O`, the growth with DU-145 prostate is 15.6%; in the experiment with K-562 leukemia, 70.7%; with MALME-3M melanoma, 7.93% (active); with MDA-MB-231 breast, 24.8%; in the experiment on RXF 393 renal it was 25.7%; in the experiment on SF-268 CNS, 52.9%. Besides, the growth in the experiment with SF-295 CNS was 29.7%; in the experiment with SF-539 CNS, 61.7%; with UACC-257 melanoma, 34.2%; with M14 melanoma, 20.5%.
For the compound `CC(=O)ONc1ccc([N+](=O)[O-])c(C(F)(F)F)c1`, the growth in the experiment with DU-145 prostate is 108%; in the experiment with K-562 leukemia, 105%; in the experiment on MALME-3M melanoma, 111%; in the experiment on MDA-MB-231 breast, 102%; in the experiment with RXF 393 renal, 115%; in the experiment with SF-268 CNS, 95.3%. Also, the growth in the experiment on SF-295 CNS is 97.8%; with SF-539 CNS, 93.5%; in the experiment with UACC-257 melanoma, 110%; in the experiment on M14 melanoma, 98.8%.
Take `O=C(CC1(O)C(=O)N(Cc2ccccc2)c2ccccc21)c1ccc(C(=O)NCC2CCC3(CC2)OOC2(CCCCC2)OO3)cc1` (stereo unspecified): the growth is -100% (active) in the experiment with DU-145 prostate; -48.3% (active) in the experiment with K-562 leukemia; -73% (active) in the experiment on MALME-3M melanoma; -65.8% (active) in the experiment with MDA-MB-231 breast; -81% (active) in the experiment with RXF 393 renal; -62% (active) in the experiment with SF-268 CNS. Moreover, the growth is 10.7% in the experiment with SF-295 CNS, -83.2% (active) in the experiment on SF-539 CNS, -21% (active) with UACC-257 melanoma and 13.1% with M14 melanoma.
Consider `CCN1C(=O)C(=C/C=C/c2ccccc2)C(=O)N(CC)C1=O`, for which the growth is 76.4% in the experiment with DU-145 prostate; 79.4% with K-562 leukemia; 82.5% in the experiment on MALME-3M melanoma; 86.4% in the experiment on MDA-MB-231 breast; 109% with RXF 393 renal; 72.5% in the experiment with SF-268 CNS. For the same compound, the growth in the experiment with SF-295 CNS is 105%; in the experiment with SF-539 CNS, 109%; in the experiment with UACC-257 melanoma, 93.9%; in the experiment on M14 melanoma, 82.5%.
For `C=CCCCN=C=S`, the growth in the experiment on DU-145 prostate is 60.5%; with K-562 leukemia, 59.8%; in the experiment with MALME-3M melanoma, 76.7%; in the experiment on MDA-MB-231 breast it was 68.3%; with RXF 393 renal, 80%; with SF-268 CNS it was 77.4%. Further, the growth in the experiment on SF-295 CNS is 92.4%; in the experiment with UACC-257 melanoma, 62.5%; in the experiment with M14 melanoma, 60.9%.
Take `C[C@]12CC[C@H]3[C@@H](CC[C@]4(O)C[C@@H](O[C@@H]5O[C@H](CO)[C@@H](O[C@@H]6OC[C@@H](O)[C@H](O)[C@H]6O)[C@H](O)[C@H]5O)CC[C@]34C=O)[C@@]1(O)CC[C@@H]2C1=CC(=O)OC1`: the growth in the experiment on DU-145 prostate was -62.4% (active); with K-562 leukemia, 4.28% (active); in the experiment with MALME-3M melanoma, -25% (active); in the experiment with MDA-MB-231 breast, 42.2%; in the experiment with RXF 393 renal, -19.4% (active); in the experiment with SF-268 CNS it was -44.6% (active). Further, the results for the growth in the experiment on SF-295 CNS, in the experiment on UACC-257 melanoma and in the experiment with M14 melanoma were 8.52% (active), -3.23% (active) and 23.8%, respectively.
With `CC(CC1CCCCC1)NCc1ccccc1` (stereo unspecified), the growth in the experiment on DU-145 prostate was 108%; in the experiment with K-562 leukemia it was 109%; in the experiment on MALME-3M melanoma it was 88.9%; with MDA-MB-231 breast, 97.3%; with RXF 393 renal it was 99.6%; in the experiment on SF-268 CNS it was 103%. Moreover, the growth with SF-295 CNS was 93.6%; with SF-539 CNS, 103%; in the experiment on M14 melanoma, 90.2%.
For `COc1cc2c(cc1OCCCCCn1c(-c3ccco3)nc3ccccc31)N=C[C@@H]1CCCN1C2=O`, the growth is 29.3% in the experiment with DU-145 prostate; 5.85% (active) in the experiment with K-562 leukemia; -47.8% (active) in the experiment with MALME-3M melanoma; 9.17% (active) in the experiment with MDA-MB-231 breast; -40.4% (active) in the experiment on RXF 393 renal; 8.92% (active) with SF-268 CNS. For the same compound, the growth in the experiment with SF-295 CNS is 9.61% (active); in the experiment on SF-539 CNS, 1.5% (active); with M14 melanoma it was -23% (active).
